Experimental data reported in PubChem BioAssay AID1159580 (chemical genetic matrix, 2015).
“And” between values parts separate entries of the source, which are not always exact repeats. Equal entries are not always repeated. Hit rate of the full screen: of about 5,500 compounds, about 2,000 (36%) were called active. Another 18% or so got no clear call; they are omitted. Cut-off read from the data, not from the text of the source: active = normalized growth mostly below about 0.91 (no sharp cut-off); inconclusive = no clear call, values can overlap the other calls; inactive = mostly above about 0.92. This is one part of the list.

Assay: chemical genetic growth profiling, strain panel (AID 1159580);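 note: tested at 20 µM; growth read once vehicle control cultures reached saturation at 30 °C; 1 = growth at the plate median or of vehicle wells; lower values mean less growth of the strain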
Conditions: S. cerevisiae deletion strains, growth OD

Measured: normalized growth

CC(=O)N[C@@H](Cc1c[nH]c2ccccc12)C(=O)O
inactive: locus YAL013W, strain DEP1, stronger effect = lower value 1.01 | locus YAL021C, strain ccr4, stronger effect = lower value 0.991 | locus YAL026C, strain drs2, stronger effect = lower value 0.978 | locus YAL030W, strain snc1, stronger effect = lower value 0.999 | locus YBL061C, strain skt5, stronger effect = lower value 0.975 | locus YBR009C, strain hhf1, stronger effect = lower value 1.03 | locus YBR021W, strain FUR4, stronger effect = lower value 0.998 | locus YBR023C, strain chs3, stronger effect = lower value 0.996 | locus YBR171W, strain sec66, stronger effect = lower value 0.977 | locus YBR229C, strain ROT2, stronger effect = lower value 1 | locus YBR231C, strain swc5, stronger effect = lower value 0.981 | locus YBR279W, strain paf1, stronger effect = lower value 0.982 | locus YCL011C, strain gbp2, stronger effect = lower value 0.982 | locus YCL016C, strain dcc1, stronger effect = lower value 0.97 | locus YCL029C, strain bik1, stronger effect = lower value 1.03 | locus YCL061C, strain MRC1, stronger effect = lower value 0.991 | locus YCL069W, strain vba3, stronger effect = lower value 0.979 | locus YCR088W, strain abp1, stronger effect = lower value 0.992 | locus YDL005C, strain med2, stronger effect = lower value 0.971 | locus YDL035C, strain GPR1, stronger effect = lower value 1.01 | locus YDL040C, strain nat1, stronger effect = lower value 0.983 | locus YDL074C, strain BRE1, stronger effect = lower value 1.03 | locus YDL101C, strain DUN1, stronger effect = lower value 1.02 | locus YDL134C, strain PPH21, stronger effect = lower value 0.987 | locus YDL185W, strain tfp1, stronger effect = lower value 1.01 | locus YDL192W, strain arf1, stronger effect = lower value 1.01 | locus YDR001C, strain nth1, stronger effect = lower value 0.992 | locus YDR069C, strain doa4, stronger effect = lower value 0.998 | locus YDR101C, strain arx1, stronger effect = lower value 1.01 | locus YDR137W, strain rgp1, stronger effect = lower value 0.968 | locus YDR150W, strain NUM1, stronger effect = lower value 1 | locus YDR159W, strain sac3, stronger effect = lower value 1.01 | locus YDR162C, strain NBP2, stronger effect = lower value 1.01 | locus YDR195W, strain ref2 0.942 | locus YDR297W, strain sur2, stronger effect = lower value 0.994 | locus YDR318W, strain mcm21, stronger effect = lower value 1.02 | locus YDR334W, strain swr1, stronger effect = lower value 0.981 | locus YDR335W, strain msn5, stronger effect = lower value 0.987 | locus YDR388W, stronger effect = lower value 1.03 | locus YDR392W, strain spt3, stronger effect = lower value 0.988 | locus YDR502C, strain sam2, stronger effect = lower value 1.02 | locus YEL003W, strain gim4, stronger effect = lower value 0.986 | locus YEL037C, strain rad23, stronger effect = lower value 0.986 | locus YEL061C, strain CIN8 (second series), stronger effect = lower value 0.985 | locus YEL061C, strain CIN8, stronger effect = lower value 1 | locus YER015W, strain faa2, stronger effect = lower value 0.991 | locus YER016W, strain bim1, stronger effect = lower value 0.953 | locus YER110C, stronger effect = lower value 1.02 | locus YER111C, strain swi4, stronger effect = lower value 0.971 | locus YER155C, strain BEM2 (second series), stronger effect = lower value 0.982 | locus YER155C, strain BEM2, stronger effect = lower value 0.997 | locus YER167W, strain BCK2, stronger effect = lower value 1.01 | locus YFR010W, strain ubp6, stronger effect = lower value 1 | locus YGL078C, strain dbp3, stronger effect = lower value 1.01 | locus YGL086W, strain mad1, stronger effect = lower value 1.02 | locus YGL167C, strain pmr1, stronger effect = lower value 0.983 | locus YGL173C, strain kem1, stronger effect = lower value 0.985 | locus YGL227W, strain vid30, stronger effect = lower value 0.984 | locus YGL240W, strain doc1, stronger effect = lower value 1.02 | locus YGL248W, strain PDE1, stronger effect = lower value 1.04 | locus YGL253W, strain hxk2, stronger effect = lower value 0.979 | locus YGR078C, strain PAC10, stronger effect = lower value 1.01 | locus YGR135W, strain pre9, stronger effect = lower value 1.03 | locus YGR229C, strain SMI1, stronger effect = lower value 1.01 | locus YGR252W, strain gcn5, stronger effect = lower value 1.02 | locus YHR013C, strain ard1, stronger effect = lower value 0.952 | locus YHR027C, strain rpn1, stronger effect = lower value 0.976 | locus YHR030C, strain SLT2, stronger effect = lower value 1 and 0.996 | locus YHR079C, strain IRE1 (second series), stronger effect = lower value 1.02 | locus YHR079C, strain IRE1, stronger effect = lower value 0.987 | locus YHR094C, strain hxt1, stronger effect = lower value 1.01 | locus YHR129C, strain ARP1, stronger effect = lower value 1 | locus YHR142W, strain chs7, stronger effect = lower value 0.977 | locus YHR200W, strain rpn10, stronger effect = lower value 1.02 | locus YIL066C, strain RNR3, stronger effect = lower value 1 | locus YIL073C, strain SPO22, stronger effect = lower value 1.04 | locus YIL125W, strain kgd1, stronger effect = lower value 1.01 | locus YIR030C, strain dcg1, stronger effect = lower value 1.02 | locus YJL092W, strain hpr5, stronger effect = lower value 0.986 | locus YJL095W, strain BCK1 (second series), stronger effect = lower value 0.996 | locus YJL095W, strain BCK1, stronger effect = lower value 1.05 and 0.998 | locus YJL115W, strain asf1, stronger effect = lower value 0.978 | locus YJL129C, strain trk1, stronger effect = lower value 0.956 | locus YJL134W, strain LCB3, stronger effect = lower value 1.01 | locus YJL154C, strain vps35, stronger effect = lower value 0.968 | locus YJL164C, strain tpk1, stronger effect = lower value 0.988 | locus YJL166W, strain qcr8, stronger effect = lower value 1.01 | locus YJL168C, strain set2, stronger effect = lower value 1.02 | locus YJL187C, strain SWE1 (second series), stronger effect = lower value 1.01 | locus YJL187C, strain SWE1, stronger effect = lower value 0.987 | locus YJR043C, strain POL32, stronger effect = lower value 1.03 | locus YJR066W, strain TOR1, stronger effect = lower value 0.901
